# In ChEMBL document CHEMBL3988442, “University of Dundee, Small-Polar-MMV Screening Library” (2021):
# For part of these data: Potency and affinity values are given separately.
# Columns and labels:
# Parameters in all cases: scale not given: direction of the effect not stated beside the values
# [1] = biological target: Protein translocase subunit SecA (Escherichia coli (strain K12)) (UniProt P10408); assay: Assay to Identify E. coli SecA ATPase Inhibitors; format: functional; conditions: 30 µM
# [2] = biological target: T1, Ubiquitin-activating enzyme e1, putative (Leishmania donovani (strain BPK282A1)) (UniProt E9BSI1); assay: Leishmania donovani Ubiquitin Activating Enzyme (LdE1); format: functional; conditions: 30 µM
# T1 sequence (whole entry): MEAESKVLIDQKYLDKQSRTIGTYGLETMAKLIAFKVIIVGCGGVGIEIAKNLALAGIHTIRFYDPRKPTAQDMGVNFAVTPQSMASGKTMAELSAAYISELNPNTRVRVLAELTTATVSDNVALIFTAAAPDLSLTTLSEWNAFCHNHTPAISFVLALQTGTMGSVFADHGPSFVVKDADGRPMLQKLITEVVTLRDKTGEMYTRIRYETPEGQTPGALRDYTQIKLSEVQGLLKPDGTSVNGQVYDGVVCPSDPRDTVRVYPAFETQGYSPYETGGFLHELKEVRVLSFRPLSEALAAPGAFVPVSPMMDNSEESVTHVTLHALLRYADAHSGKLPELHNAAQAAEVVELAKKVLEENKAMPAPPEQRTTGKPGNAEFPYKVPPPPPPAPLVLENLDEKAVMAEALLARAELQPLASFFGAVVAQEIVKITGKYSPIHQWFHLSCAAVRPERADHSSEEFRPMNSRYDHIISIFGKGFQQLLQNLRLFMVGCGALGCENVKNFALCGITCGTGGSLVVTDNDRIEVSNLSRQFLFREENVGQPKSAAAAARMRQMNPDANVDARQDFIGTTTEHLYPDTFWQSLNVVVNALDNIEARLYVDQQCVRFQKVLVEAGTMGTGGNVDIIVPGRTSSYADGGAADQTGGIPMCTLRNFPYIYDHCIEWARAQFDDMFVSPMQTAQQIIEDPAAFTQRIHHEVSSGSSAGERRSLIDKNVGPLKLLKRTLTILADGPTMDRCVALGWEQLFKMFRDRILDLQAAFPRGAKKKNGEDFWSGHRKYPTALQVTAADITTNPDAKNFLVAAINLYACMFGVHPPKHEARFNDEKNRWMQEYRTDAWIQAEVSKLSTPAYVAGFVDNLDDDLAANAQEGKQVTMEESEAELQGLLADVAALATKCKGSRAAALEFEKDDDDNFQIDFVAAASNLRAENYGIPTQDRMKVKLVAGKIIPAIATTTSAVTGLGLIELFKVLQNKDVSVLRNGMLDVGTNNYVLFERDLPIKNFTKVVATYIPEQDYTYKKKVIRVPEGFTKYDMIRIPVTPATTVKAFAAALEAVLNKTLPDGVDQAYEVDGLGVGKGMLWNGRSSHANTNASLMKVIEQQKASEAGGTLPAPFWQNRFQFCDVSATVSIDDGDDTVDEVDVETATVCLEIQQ
# [3] = biological target: Sialic acid-binding Ig-like lectin 9 (Homo sapiens) (UniProt Q9Y336); assay: Hs-Siglec9 ALPHAscreen SOP 20170721; conditions: 10 µM
# Trypanosoma cruzi = assay: Trypanosoma cruzi phosphomannomutase and mannose-1-phosphate guanylyltransferase assay; format: functional; conditions: 10 µM
# [4] = biological target: T2, Arginase-2, mitochondrial (Homo sapiens) (UniProt P78540); assay: in vitro enzyme assay to detect the production of urea directly proportional to the activity of Arginase II; format: functional; conditions: 33.3 µM; also: in the data most compounds retested in dose-response had high values
# T2 sequence (whole entry): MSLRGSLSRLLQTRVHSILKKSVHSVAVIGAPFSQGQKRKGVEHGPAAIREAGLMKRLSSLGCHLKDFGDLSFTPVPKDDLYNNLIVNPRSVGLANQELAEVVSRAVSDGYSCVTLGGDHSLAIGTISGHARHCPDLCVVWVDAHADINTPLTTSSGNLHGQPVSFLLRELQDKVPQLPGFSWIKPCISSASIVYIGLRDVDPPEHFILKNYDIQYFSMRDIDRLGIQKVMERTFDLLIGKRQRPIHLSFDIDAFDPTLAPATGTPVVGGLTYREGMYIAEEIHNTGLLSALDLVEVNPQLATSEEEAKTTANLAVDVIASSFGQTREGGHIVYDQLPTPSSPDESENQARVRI
# [5] = biological target: T3, Proteasome subunit beta (Trypanosoma cruzi) (UniProt O96673); assay: Trypanosoma cruzi proteasome chymotrypsin-like activity (TcProtChymo) assay.; also: in the data most compounds retested in dose-response had high values; format: functional; conditions: 9.37 µM
# T3 sequence (whole entry): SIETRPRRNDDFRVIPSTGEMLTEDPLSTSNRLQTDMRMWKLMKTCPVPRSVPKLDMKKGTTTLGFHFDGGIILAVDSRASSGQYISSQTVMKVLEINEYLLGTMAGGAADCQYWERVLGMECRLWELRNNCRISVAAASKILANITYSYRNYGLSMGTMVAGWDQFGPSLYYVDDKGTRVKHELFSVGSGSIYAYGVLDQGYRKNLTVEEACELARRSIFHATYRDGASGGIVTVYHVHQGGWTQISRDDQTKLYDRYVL
# Homo sapiens = species on record: Homo sapiens; assay: To identify inhibition of the IFN signalling (Jak-Stat) pathway via expression of an eGFP reporter gene under the control of an IFN-stimulated response element (ISRE) containing MxA promoter.; format: functional; conditions: 30 µM
# [6] = biological target: T4, Tyrosyl-tRNA synthetase, putative (Trypanosoma cruzi (strain CL Brener)) (UniProt Q4DSP6); assay: Trypanosoma cruzi tyrosyl tRNA synthetase (TcYRS) _High Tyrosine SOP; format: functional; conditions: 30 µM; also: in the data most compounds retested in dose-response had high values
# T4 sequence (whole entry): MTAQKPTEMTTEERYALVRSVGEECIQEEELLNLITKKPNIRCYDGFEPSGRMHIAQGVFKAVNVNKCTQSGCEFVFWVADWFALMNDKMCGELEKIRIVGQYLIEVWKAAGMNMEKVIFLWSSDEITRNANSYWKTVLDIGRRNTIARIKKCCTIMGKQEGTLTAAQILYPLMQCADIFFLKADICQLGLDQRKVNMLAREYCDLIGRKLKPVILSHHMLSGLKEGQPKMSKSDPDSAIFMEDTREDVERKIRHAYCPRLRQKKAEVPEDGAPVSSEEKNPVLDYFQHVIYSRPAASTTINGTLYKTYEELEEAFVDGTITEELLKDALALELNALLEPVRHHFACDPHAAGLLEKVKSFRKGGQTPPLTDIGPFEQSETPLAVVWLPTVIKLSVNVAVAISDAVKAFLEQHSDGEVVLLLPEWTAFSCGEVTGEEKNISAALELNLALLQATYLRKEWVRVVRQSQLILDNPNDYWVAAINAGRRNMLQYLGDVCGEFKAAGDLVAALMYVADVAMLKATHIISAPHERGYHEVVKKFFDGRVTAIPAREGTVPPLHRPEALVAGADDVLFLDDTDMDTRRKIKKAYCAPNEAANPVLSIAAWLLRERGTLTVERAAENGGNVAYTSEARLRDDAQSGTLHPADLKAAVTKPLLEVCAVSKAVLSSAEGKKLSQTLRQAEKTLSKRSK
# [7] = biological target: T4, Tyrosyl-tRNA synthetase, putative (Trypanosoma cruzi (strain CL Brener)); assay: Trypanosoma cruzi tyrosyl tRNA synthetase (TcYRS) SOP; format: functional; conditions: 30 µM
# [8] = biological target: Chromo domain-containing protein 1 (Saccharomyces cerevisiae (strain ATCC 204508 / S288c) (Baker's yeast)) (UniProt P32657); assay: ScCHD-1 Enzyme Inhibition Assay; format: functional; conditions: 30 µM; also: in the data most compounds retested in dose-response had high values
# Chain of Chromo domain-containing protein 1 (Saccharomyces cerevisiae (strain ATCC 204508 / S288c) (Baker's yeast)) (P32657 whole entry, the tested form may be a part): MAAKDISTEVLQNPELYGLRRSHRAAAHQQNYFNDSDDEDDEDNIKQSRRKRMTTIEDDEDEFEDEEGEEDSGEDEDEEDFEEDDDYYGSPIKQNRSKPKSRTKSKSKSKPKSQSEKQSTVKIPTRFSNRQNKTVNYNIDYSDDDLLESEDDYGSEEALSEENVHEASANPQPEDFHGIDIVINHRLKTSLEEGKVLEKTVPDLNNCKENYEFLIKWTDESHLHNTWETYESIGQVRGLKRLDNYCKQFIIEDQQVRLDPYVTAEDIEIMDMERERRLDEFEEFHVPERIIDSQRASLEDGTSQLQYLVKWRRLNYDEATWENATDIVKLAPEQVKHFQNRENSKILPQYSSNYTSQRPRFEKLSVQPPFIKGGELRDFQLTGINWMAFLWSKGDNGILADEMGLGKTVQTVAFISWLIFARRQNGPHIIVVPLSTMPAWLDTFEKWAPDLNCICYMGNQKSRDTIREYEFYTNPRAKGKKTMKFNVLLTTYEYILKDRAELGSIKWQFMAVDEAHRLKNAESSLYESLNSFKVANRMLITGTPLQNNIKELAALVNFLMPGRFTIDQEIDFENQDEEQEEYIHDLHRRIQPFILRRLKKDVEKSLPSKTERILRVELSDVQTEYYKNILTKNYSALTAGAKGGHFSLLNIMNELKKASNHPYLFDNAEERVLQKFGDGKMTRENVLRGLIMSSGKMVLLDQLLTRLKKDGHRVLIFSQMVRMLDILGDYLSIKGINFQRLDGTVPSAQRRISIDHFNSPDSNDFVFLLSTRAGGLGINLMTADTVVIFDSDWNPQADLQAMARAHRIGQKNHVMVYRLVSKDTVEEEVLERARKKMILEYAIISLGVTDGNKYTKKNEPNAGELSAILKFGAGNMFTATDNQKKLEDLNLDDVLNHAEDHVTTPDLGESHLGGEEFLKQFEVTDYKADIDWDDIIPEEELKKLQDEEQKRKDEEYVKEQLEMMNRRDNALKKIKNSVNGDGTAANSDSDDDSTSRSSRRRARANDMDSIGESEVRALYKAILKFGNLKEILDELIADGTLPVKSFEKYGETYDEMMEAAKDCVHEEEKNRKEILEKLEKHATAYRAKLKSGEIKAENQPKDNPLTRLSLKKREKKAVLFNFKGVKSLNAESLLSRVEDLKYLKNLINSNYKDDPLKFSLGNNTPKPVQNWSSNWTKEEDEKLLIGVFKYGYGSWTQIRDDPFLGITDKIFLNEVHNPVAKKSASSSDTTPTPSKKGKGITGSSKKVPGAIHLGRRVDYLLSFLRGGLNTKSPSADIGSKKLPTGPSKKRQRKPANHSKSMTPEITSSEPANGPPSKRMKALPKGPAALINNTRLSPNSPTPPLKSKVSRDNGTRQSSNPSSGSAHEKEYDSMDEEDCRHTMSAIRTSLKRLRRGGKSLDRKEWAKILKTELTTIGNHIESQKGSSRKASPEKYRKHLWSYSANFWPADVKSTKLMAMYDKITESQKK
# Chain of Protein translocase subunit SecA (Escherichia coli (strain K12)) (P10408 whole entry): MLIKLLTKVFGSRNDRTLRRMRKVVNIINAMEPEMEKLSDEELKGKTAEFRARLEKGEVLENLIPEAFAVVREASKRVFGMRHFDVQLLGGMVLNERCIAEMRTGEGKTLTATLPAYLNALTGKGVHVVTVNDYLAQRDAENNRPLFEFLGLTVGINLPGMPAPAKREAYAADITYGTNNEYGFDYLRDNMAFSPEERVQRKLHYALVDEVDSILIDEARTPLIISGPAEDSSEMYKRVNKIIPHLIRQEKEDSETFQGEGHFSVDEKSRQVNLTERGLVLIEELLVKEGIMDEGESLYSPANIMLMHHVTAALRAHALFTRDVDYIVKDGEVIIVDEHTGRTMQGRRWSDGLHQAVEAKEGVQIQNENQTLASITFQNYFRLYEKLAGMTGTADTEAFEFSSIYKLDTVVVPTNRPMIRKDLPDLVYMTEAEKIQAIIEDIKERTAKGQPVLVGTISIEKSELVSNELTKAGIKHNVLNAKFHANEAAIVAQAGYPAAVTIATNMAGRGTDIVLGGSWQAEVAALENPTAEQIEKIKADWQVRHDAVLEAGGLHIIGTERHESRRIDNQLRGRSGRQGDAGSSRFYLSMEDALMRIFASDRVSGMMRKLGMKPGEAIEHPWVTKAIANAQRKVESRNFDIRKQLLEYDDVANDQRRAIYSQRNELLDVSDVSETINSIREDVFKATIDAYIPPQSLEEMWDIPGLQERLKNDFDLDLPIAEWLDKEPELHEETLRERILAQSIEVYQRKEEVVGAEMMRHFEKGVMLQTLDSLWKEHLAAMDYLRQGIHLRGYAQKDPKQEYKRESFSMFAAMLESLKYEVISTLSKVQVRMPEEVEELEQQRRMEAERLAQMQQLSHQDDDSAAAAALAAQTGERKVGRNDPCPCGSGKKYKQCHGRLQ
# Chain of Sialic acid-binding Ig-like lectin 9 (Homo sapiens) (Q9Y336 whole entry): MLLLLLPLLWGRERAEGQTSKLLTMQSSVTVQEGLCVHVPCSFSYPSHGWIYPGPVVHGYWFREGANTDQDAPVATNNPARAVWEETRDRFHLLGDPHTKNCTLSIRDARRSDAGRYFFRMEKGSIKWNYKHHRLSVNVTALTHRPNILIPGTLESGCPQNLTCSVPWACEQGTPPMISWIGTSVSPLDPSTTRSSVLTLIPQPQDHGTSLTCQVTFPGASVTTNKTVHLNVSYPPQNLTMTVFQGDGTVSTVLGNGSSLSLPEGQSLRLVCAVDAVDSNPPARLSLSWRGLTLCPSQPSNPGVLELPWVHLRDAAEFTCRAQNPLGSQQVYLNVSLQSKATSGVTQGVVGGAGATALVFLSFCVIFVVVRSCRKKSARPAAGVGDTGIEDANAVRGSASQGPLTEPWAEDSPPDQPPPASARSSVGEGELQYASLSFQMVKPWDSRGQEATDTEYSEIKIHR
SMILES,Percent Effect [1],Percent Effect [2],Percent Effect [3],Percent Effect (Trypanosoma cruzi),Percent Effect [4],Percent Effect [5],Percent Effect (Homo sapiens),Percent Effect [6],Percent Effect [7],Percent Effect [8]
CC(C)(O)CN1CCN(C(=O)c2cccnc2O)CC1,-2.01%,-2.56%,5.77%,7.98%,2.46%,9.13%,-4.14%,1.44%,1.21%,-0.501%
CNC(=O)[C@@H]1C[C@H]2CN(Cc3ccco3)C[C@H]2N1C,-3.02%,-27.3%,-0.86%,-3.19%,4.11%,16.7%,-13.8%,9.66%,12.5%,-2.19%
CN(C)CC1CN(Cc2coc(-c3ccccc3Cl)n2)CCO1 (stereo not given),-1.66%,13.3%,-4.39%,-2.41%,2.66%,10.6%,3.83%,0.526%,5.13%,-10.4%
Cc1nc(CNCC2CN(C)CCO2)cs1 (stereo not given),-4.87%,18.2%,4.98%,3.73%,-3.89%,1.05%,-7.33%,1.96%,21.2%,-11.4%
O=C(Cn1cc(-c2ccccc2)ncc1=O)Nc1ccncc1,-7.06%,5.41%,4.3%,-0.097%,3.85%,20%,-4.45%,6.92%,17.1%,90.8%
CC1(C)OCC(CNC(=O)c2cnn(-c3ccc(Cl)cc3)c2N)O1 (stereo not given),2.19%,17.3%,-9.2%,-2.76%,-0.443%,14%,15.1%,-6.35%,2.5%,-22.4%
CCNC(=O)[C@@H]1C[C@@H](NC(=O)Cc2ccncc2)CN1Cc1ccsc1,-12.1%,2.7%,3.71%,-4.56%,-0.35%,11.6%,-2.37%,4.79%,2.44%,5.29%
CCc1nc(C2CCCN2C(=O)c2ccoc2C)no1 (stereo not given),2.59%,-2.56%,10.5%,0.469%,5.74%,2.3%,17.4%,-0.478%,-18.1%,0.101%
Cc1nn(C)c(N(C)C)c1CNCCNS(C)(=O)=O,-1.65%,10.3%,-0.784%,5.54%,5.74%,9.3%,-6.32%,7.18%,20.5%,-2.87%
CC(C)c1nc(C2CCCN2Cc2ccn(C)c(=O)c2)no1 (stereo not given),-2.26%,15.4%,1.98%,-0.845%,7.79%,20.1%,17.1%,6.22%,18.1%,-2.67%
COC(=O)N1C[C@H]2CC[C@@H]1CN(Cc1cscn1)C2,-8.16%,0%,5.89%,7.66%,-1.05%,9.93%,28.6%,5.85%,14.6%,-2.59%
COc1ccc(CN2CCC3(CC2)CCN(CC(C)C)C3=O)cc1,-1.79%,-1.3%,-0.794%,-0.75%,-3.2%,-0.601%,6.85%,0.966%,0%,-5.19%
CCc1ncc2c(n1)CN(CC(=O)Nc1nnc(C)s1)CC2,-2.11%,5.33%,0.404%,-4.22%,5.32%,8.4%,-8.8%,6.84%,10.3%,-13.6%
Cc1cc(C)cc(OCC(=O)NC2CCN(S(C)(=O)=O)CC2)c1,-3.04%,13%,-6.89%,-8.58%,-1.84%,8.77%,14.6%,3.92%,16.5%,-7.11%
Cc1ccc(NC2CCN(C(=O)c3cccc4ncccc34)CC2)nn1,-3.89%,5.33%,-2.08%,-0.803%,3.99%,-1.61%,9.09%,13.2%,15.4%,-8.9%
CCN(CC)C(=O)C(c1ccccc1)N1CCn2c(C)nnc2C1 (stereo not given),-4.22%,17.9%,9.65%,7.61%,0.82%,8.45%,10.3%,7.18%,22.9%,-4.71%
CC(C)NC(=O)N1CCC2(CC(=O)N(c3cccc(C#N)c3)C2)C1 (stereo not given),-4.66%,-16.9%,0.438%,-3.6%,-3.64%,9.8%,-4.77%,-0.526%,-35.9%,-0.524%
CCc1nc(C2CCCN2C(=O)CCCn2cccn2)no1 (stereo not given),-1.9%,5.2%,9.24%,4.66%,8.4%,8.25%,4.76%,1.96%,4.71%,-9.39%
CCOC1COC2(CCN(Cc3cccc(F)c3)CC2)C1 (stereo not given),-1.34%,14.3%,-2.76%,-1.13%,0.457%,5.75%,21.4%,2.9%,7.5%,-7.79%
Cc1noc(C2CCN(C(=O)c3ccc(NC4CC4)nc3)CC2)n1,-3.73%,20.5%,-12.9%,4.6%,1.64%,11.3%,11.4%,2.39%,20.5%,-6.59%
Cc1ccc(-c2cc(CN3CCOC(Cn4cncn4)C3)on2)cc1 (stereo not given),-2.91%,5.2%,4.78%,-0.56%,-1.43%,1.4%,12.8%,10.8%,18.8%,-5.72%
Cc1c(CN2CCCC(c3[nH]ncc3S(C)(=O)=O)C2)cnn1C (stereo not given),-2.55%,22.7%,-0.226%,3.94%,-5.75%,12.5%,11.7%,3.17%,17.5%,-24.1%
Cc1cccc(CN2C(=O)CCC23CCN(c2ncc(F)cn2)CC3)n1,-5.56%,16.9%,-3.32%,-1.13%,5.02%,0.258%,-16%,11.6%,15%,-8.12%
COC(=O)CC(c1ccccc1)c1oc(C)cc(=O)c1O (stereo not given),-10.4%,0%,4.84%,-5.33%,-1.75%,1.71%,6.47%,1.6%,0%,-1.53%
